PGK inhibitor = blocks T. brucei phosphoglycerate kinase; P07378; PGK/GAPDH coupled, Kinase-Glo luminescence, 60 min; Potency, µM (highest dose often 57.5 µM), for the others: top-dose activity change, negative = inhibition, hits mostly inhibitors; hit rate 0.043% among 380,000; AID 602233; also: % is scaled to controls: 0 for no effect and ±100 for the full control effect; nearly all actives have a fitted effect of over 60% in size
Target sequence (P07378 whole entry, looked up): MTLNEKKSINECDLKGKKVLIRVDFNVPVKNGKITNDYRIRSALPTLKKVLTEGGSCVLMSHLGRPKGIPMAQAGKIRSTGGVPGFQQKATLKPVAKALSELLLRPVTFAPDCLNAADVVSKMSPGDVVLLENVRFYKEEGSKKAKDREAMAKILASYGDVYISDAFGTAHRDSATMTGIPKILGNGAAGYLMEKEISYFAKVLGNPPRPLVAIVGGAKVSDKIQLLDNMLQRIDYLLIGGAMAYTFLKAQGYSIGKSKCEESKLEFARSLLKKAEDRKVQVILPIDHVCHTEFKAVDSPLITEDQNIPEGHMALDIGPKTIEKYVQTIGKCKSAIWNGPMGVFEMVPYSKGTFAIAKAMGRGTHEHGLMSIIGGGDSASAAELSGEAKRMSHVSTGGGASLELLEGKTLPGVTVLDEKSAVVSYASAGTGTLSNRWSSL
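Recombinant glycosomal PGK reaction used 1,3-bisphosphoglycerate generated in-well by GAPDH (100nM final) in 100mM TEA pH 7.6, 5mM MgCl2, 0.01% Tween-20. After 60 minutes at room temperature, ATP was read by Kinase-Glo Plus luminescence end-point.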
USP2a block = blocks human ubiquitin-specific protease USP2a; O75604; USP2 core, Ub-CHOP2 coupled fluorogenic reporter, 485/531; Potency, µM (series often up to 38.3 µM), for inactives: at the highest dose activity change, negative = inhibition, hits mostly inhibitors; hit rate 0.01% among 330,000; AID 463254;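 also: plate controls were DMSO wells for no effect and full inhibition by NEM control for full effect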
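USP2 core (10nM final) preincubated 30min RT with compound in 20mM Tris-HCl pH 8.0, 2mM CaCl2, 2mM beta-mercaptoethanol, 0.05% CHAPS; 25nM Ub-CHOP2 plus 25nM reporter substrate added, fluorescence (Ex485/Em531) read after 60min.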
Tb PFK inh-1 = T. brucei PFK enzyme inhibition; O15648; AID 485367; Potency, µM (series often up to 57.5 µM), inactives show at the highest dose activity, negative = inhibition, hits mostly inhibitors; hit rate 0.17% among 330,000; T. brucei PFK, ADP-Glo luminescence;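 also: 0% = uninhibited 1x PFK enzyme wells and -100% = no-enzyme wells; nearly all actives have a fitted effect of over 60% in size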
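Luminescent ADP detection (ADP-Glo, two-step: ATP depletion then ADP-to-ATP conversion for luciferase) reported PFK activity after 45 min room-temperature reaction of 1.25 nM enzyme with 0.5 mM F6P and 0.1 mM ATP at pH 8.0.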
Chronic BCR inh = chronic active BCR signaling inhibition. hit rate 0.05% among 340,000. Potency, µM (top dose mostly 46.1 µM), for the others: at the top dose activity change, negative = inhibition, most hits filed as inhibitors. ABC-DLBCL IkBa-CBG/CBR reporter, luminescence ratio, 4 h; active = well fitted inhibition curve with a large enough effect in the signal ratio, with a control signal flat, not every such curve was filed as active; inconclusive = small, poorly fitted or top-dose-only effect, or effect the other way, or a change in a side signal; the % refers to the signal ratio;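 also: plate controls were basal doxycycline-induced cells for no effect and cells given 10 µM MG132 for full effect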
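TMD8 ABC-DLBCL cells carrying doxycycline-inducible green luciferase fused to IkappaBalpha plus unfused red luciferase were exposed to compounds (up to 46 uM) for 4 hrs at 37C. Activity came from the overlap-corrected green/red luminescence ratio.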
RGS4 inh = blocks human RGS4-accelerated GTP hydrolysis | Transcreener GDP fluorescence polarization, RGS4-accelerated GTP hydrolysis | Potency, µM (top dose mostly 114 µM), without a hit: top-dose activity change, negative = inhibition, usual class: inhibitors | hit rate 0.039% among 390,000; also: % is scaled to controls: 0 for no effect and ±100 for the full control effect; nearly all actives have a fitted effect of over 75% in size
Target sequence (P49798 whole entry, looked up): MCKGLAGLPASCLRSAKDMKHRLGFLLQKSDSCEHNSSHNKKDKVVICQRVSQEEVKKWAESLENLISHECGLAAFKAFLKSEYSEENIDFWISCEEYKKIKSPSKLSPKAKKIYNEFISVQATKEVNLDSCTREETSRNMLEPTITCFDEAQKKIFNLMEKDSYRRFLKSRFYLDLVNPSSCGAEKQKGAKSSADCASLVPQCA
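MLSMR compounds (23 nl, pin-transferred) preincubated 10 min at room temperature with a 500nM (2x) first reagent, then RGS4 at 900nM (2x) plus Transcreener GDP mix added; fluorescence polarization (620/688 nm) read before and after 90 min at 30 °C.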
Tb PFK KinaseGlo = orthogonal confirmation of T. brucei phosphofructokinase inhibitors | shares compounds with Tb PFK inh-1 | Tb PFK enzyme, ATP depletion, Kinase-Glo Plus luminescence | Potency, µM (doses to about 57.5 µM), for the others: top-dose inhibition | hit rate 47% among 1,100 | AID 504636; calls by dose curve; also: nearly all actives have a fitted effect of over 60% in size
Tb PFK inh-2 = validation of T. brucei phosphofructokinase inhibitors; shares compounds with Tb PFK inh-1; purified T. brucei PFK, ADP-Glo luminescence, 45 min; Potency, µM (doses to about 57.5 µM), inactives show top-dose activity change, negative = inhibition, usual class: inhibitors; hit rate 41% among 1,100; AID 504637;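 also: plate controls were full PFK enzyme control for no effect and no enzyme control for full effect; nearly all actives have a fitted effect of over 60% in size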
* hit, by the source's call; i = inactive; ? = inconclusive; · = no result shown; [ ] = another dose, or the depositor's remark. Most compounds without a hit are left out; they make up all but 0.25% or so of the library. Unless noted, calls follow the shape of the dose curve; as a rule, active = well fitted curve in the direction sought with a large enough effect; inconclusive = small, poorly fitted or top-dose-only effect, or another doubt; inactive = no such curve, though single readings can be large; an effect the other way counts as inactive or inconclusive. Potency is read from the fitted curve at half-maximal effect.

SMILES	PGK inhibitor	USP2a block	Tb PFK inh-1	Chronic BCR inh	RGS4 inh	Tb PFK KinaseGlo	Tb PFK inh-2
CC1=NOC(=O)/C1=C/c1ccc(N(C)C)cc1	-7%	3%	15µM*	-1%	-29%	?	13µM*
Cc1cccc(OCC(=O)NNC(=O)c2cccs2)c1	-6%	-2%	-1%	16%	3%	·	·
Nc1ccccc1SSc1ccccc1N	-5%	0%	?	?	?	8.5µM*	13µM*
CC(=O)n1cc(C(C[N+](=O)[O-])SCCN)c2ccccc21 (stereo not drawn)	3%	-1%	?	?	?	-20%	?
COc1ccc(-n2ccnc(NCc3cccs3)c2=O)cc1	i	·	·	·	1%	·	·
Nc1cc(N)cc(C(=O)Nc2ccc3c(c2)C(=O)NC3=O)c1	i	0%	?	1%	-17%	?	?
O=C(O)c1ccc(Cl)c(N2C(=O)Nc3ccccc3N2O)c1	1%	0%	-5%	7%	0%	·	·
CCCCc1ccc(-n2nnnc2SCC(=O)Nc2cc(OC)c([N+](=O)[O-])cc2C)cc1	-1%	2%	?	?	?	7%	-2%
COc1ccc(CNc2nc3c(-c4ccc(C)cc4)nnn3c3ccccc23)cc1	1%	·	·	·	-12%	·	·
Cc1noc(NS(=O)(=O)c2ccc(NC(=O)COc3ccc(C#N)cc3)cc2)c1C	11%	3%	13µM*	0%	-14%	6.7µM*	21µM*
O=C(COc1ccc(Cl)cc1Cl)Nc1ccc(S(=O)(=O)NC2=NCCCCC2)cc1	3%	1%	15µM*	?	-7%	?	30µM*
O=C(c1ccc(NC(=S)Nc2ccc(Cl)c(Cl)c2)cc1)N1CCCC1	-4%	2%	21µM*	1%	-18%	?	?
COC(=O)NCc1ccc(CNC(=O)OC)cc1	14%	-1%	-7%	0%	17%	·	·
CCOCC(=O)Nc1ccc(S(=O)(=O)Nc2nccs2)cc1	0%	6%	1%	5%	18%	·	·
O=C(NCc1cccc(Cl)c1)c1ccc2c(c1)OCCO2	3%	0%	24µM*	-8%	-2%	13µM*	19µM*
C=C(C)[C@@H]1C2=CC(C(=O)OC)=C(C[C@@H](C(=C)C)[C@H]3O[C@H]3C3=C[C@H]1OC3=O)O2	·	·	·	·	-44%	·	·
COc1cc(CNc2ccccc2Oc2cc(=O)n(C)c(=O)n2C)cc(OC)c1OC	13%	1%	6%	-2%	-14%	·	·
O=C(COc1ccccc1[N+](=O)[O-])N/N=C/c1ccc(O)c([N+](=O)[O-])c1	-1%	1%	?	11%	14%	-28%	?
O=C(Nc1ccccc1F)c1ccc(Cn2nc(N3CCN(c4ccccc4)CC3)ccc2=O)o1	i	·	·	·	-23%	·	·
COc1cccc(/C=C/c2nc(C#N)c(N3CCCCC3)o2)c1	i	·	·	·	20%	·	·
CCNc1nc(NCC)n2c(SCC(=O)Nc3ccc(CC)cc3)nnc2n1	-5%	3%	21µM*	?	?	17µM*	17µM*
CC1=C(C(=O)Nc2ccc(CC(=O)NCc3ccc(OC(C)C)cc3)cc2)SCCO1	-6%	0%	?	?	21%	·	·
O=c1cc(-c2ccccc2F)[nH]c2cc3c(cc12)OCO3	·	·	·	·	6%[56.9 µM]	·	·
Cc1ccccc1CS(=O)(=O)CCC(=O)NCCCN1CCN(c2ccccc2F)CC1	3%	2%	-1%	-7%	-2%	·	·
O=c1c2ccccc2sn1-c1ccccc1	-5%	2%	4.8µM*	?	?	?	7.6µM*
SMILES	PGK inhibitor	USP2a block	Tb PFK inh-1	Chronic BCR inh	RGS4 inh	Tb PFK KinaseGlo	Tb PFK inh-2
COc1ccc(OC)c(CCNC(=O)Cn2ccc3cc(S(=O)(=O)N4CCCCC4)ccc32)c1	-4%	·	·	·	-6%	·	·
COC(=O)C1CCN(C(=O)COC(=O)c2cc(-c3ccccc3)nc3ccc(OC)cc23)CC1	-10%	0%	?	?	2%	?	?
N=c1n(CCCOc2ccc(F)cc2)c2ccccc2n1CC(N)=O	-6%	2%	0%	-4%	-10%	·	·
O=C1NC(Cc2ccccc2)C(=O)N1Cc1ccccc1 (stereo not drawn)	-1%	·	·	·	4%	·	·
C#CCNc1ccc([N+](=O)[O-])cc1	1%	2%	24µM*	-1%	11%	21µM*	27µM*
COc1cc(/C=C(\C#N)c2nc3ccccc3s2)cc([N+](=O)[O-])c1O	?	2%	?	3%	7%	-27%	?
O=C(Cn1ccc2ccccc2c1=O)NCCC(=O)N1CCN(c2cccc(Cl)c2)CC1	-3%	-1%	24µM*	-20%	-7%	?	?
Cc1cccc(C(=O)OCC(=O)c2ccc(CC(=O)N3CCOCC3)s2)c1C	-16%	-4%	?	?	-10%	?	-17%
COc1ccccc1-n1ncc2c(=O)[nH]c(SCC(=O)Nc3ccc(Cl)cc3)nc21	-10%	·	·	-16%	15%	·	·
O=C(COc1ccccc1[N+](=O)[O-])Nc1cccc(S(=O)(=O)NC2=NCCCCC2)c1	-14%	-1%	?	?	20%	?	?
CC(OC(=O)c1ccc2ccccc2c1)C(=O)N(C)Cc1ccccc1 (stereo not drawn)	3%	3%	-1%	-2%	28%	·	·
CCc1cccc(C)c1NC(=O)Cn1ccn(Cc2ccc(Cl)cc2)c(=O)c1=O	-1%	·	·	·	-1%	·	·
O=S(=O)(c1cccc(C(F)(F)F)c1)N1CCN(c2nc(-c3ccccc3)nc3ccccc23)CC1	·	·	·	·	22%	·	·
COc1ccc2[nH]c3c(=O)n(CCCCC(=O)NCCN4CCCC4)c(=S)[nH]c3c2c1	1%	-6%	?	?	-31%	?	?
Cc1cccc(OCC(=O)Nc2ccc(S(=O)(=O)Nc3onc(C)c3C)cc2)c1C	-2%	1%	0%	3%	4%	·	·
COC(=O)c1ccc(OC(=O)/C=C/c2ccco2)cc1	i	0%	-10%	?	-6%	·	·

From PubChem
